PLK1 PBD inh: PLK1 (human) polo-box domain binding inhibition. P53350. Plk1 PBD binding of FITC phosphopeptide, fluorescence polarization. Potency, µM, for inactives: max response, negative = inhibition, most hits filed as inhibitors. actives 2.8% (n = 360,000). AID 720504; note: series mostly up to about 57 µM; % is set by controls: 0 for no effect and ±100 for the full control effect; nearly all actives have a fitted effect of over 65% in size
G9a inh: blocks human histone lysine methyltransferase G9a | Q96KQ7 | G9a H3K9 monomethylation, AlphaScreen, 2 h | Potency, µM (titrated, usually from 102 µM), for inactives: at the highest dose activity, negative = inhibition, hits mostly inhibitors | actives 8.8% (n = 350,000) | AID 504332; note: % is set by controls: 0 for no effect and ±100 for the full control effect; nearly all actives have a fitted effect of over 75% in size
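G9a (20 nM) preincubated 15 min RT with compounds, then 500 nM biotinylated H3K9 peptide and 20 uM SAM added; 2 h RT reaction. Monomethyl-H3K9 product detected by AlphaScreen with anti-H3K9me1 antibody, streptavidin donor and anti-rabbit IgG acceptor beads.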
HP1b binding inh: inhibitors of HP1-beta chromodomain binding to methylated histone tails; P83916; AlphaScreen HP1-beta / biotin-H3K9me3 peptide binding; Potency, µM (titrated, usually from 114 µM), inactives show at the highest dose activity change, negative = inhibition, most hits filed as inhibitors; actives 0.56% (n = 390,000); AID 540317; note: nearly all actives have a fitted effect of over 70% in size
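AlphaScreen: HP1-beta (50 nM) preformed 30 min with biotin-H3(1-18)K9me3 peptide (50 nM) in PBS pH 7.4, 0.01% Tween-20. Compound added for 30 min at RT, then streptavidin donor/nickel chelate acceptor beads (10 ug/mL) for 30 min.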
BAZ2B block: inhibitors of human BAZ2B bromodomain; Potency, µM (highest dose often 114 µM), inactives show at the top dose activity change, negative = inhibition, usual class: inhibitors; actives 4.4% (n = 360,000); Q9UIF8; AlphaScreen BAZ2B-H3K14Ac peptide displacement; AID 504333; note: % is set by controls: 0 for no effect and ±100 for the full control effect; nearly all actives have a fitted effect of over 60% in size
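BAZ2B 50 nM plus b-H3(5-23)K14Ac 50 nM, PBS pH 7.4/0.01% Tween-20, 30 min RT; compound added (max 110 uM), 30 min RT; streptavidin donor/Ni-chelate acceptor beads 10 ug/mL final, 20 min dark; AlphaScreen read.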
12-LOX inh: blocks human arachidonate 12S-lipoxygenase. purified 12hLO, xylenol orange hydroperoxide absorbance. Potency, µM (top dose mostly 108 µM), for inactives: at the highest dose activity change, negative = inhibition, actives largely listed as inhibitors. AID 1671190. actives 1.1% (n = 580,000). P18054; note: % is set by controls: 0 for no effect and ±100 for the full control effect
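Purified human 12hLO (150 nM final) in 25 mM Hepes, 0.01% Triton X-100, pH 7.0 was preincubated 15 min at room temperature with compound. Then 40 uM arachidonic acid was added, 30 min. Hydroperoxide was read by Fe-XO absorbance ratio 573/405 nm.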
JMJD2A Tudor: blocks the human JMJD2A Tudor domain | actives 4.4% (n = 390,000) | O75164 | AlphaScreen JMJD2A-Tudor / H3K4me3 peptide binding | Potency, µM (top dose mostly 114 µM), for inactives: at the top dose activity change, negative = inhibition, usual class: inhibitors; note: % is set by controls: 0 for no effect and ±100 for the full control effect; nearly all actives have a fitted effect of over 50% in size
Active calls of the source: *; ? = inconclusive; / = not tested or not shown; ! = repeats disagree; [ ] = another dose, or the depositor's remark. The list is not random: actives were taken first. Their share in the collection is about 9%. Calls come from the whole dose curve; as a rule, active = well fitted curve in the direction sought with a large enough effect; inconclusive = small, poorly fitted or top-dose-only effect, or another doubt; inactive = no such curve, though single readings can be large; an effect the other way counts as inactive or inconclusive. Potency is the fitted concentration of half-maximal effect.

SMILES	PLK1 PBD inh	G9a inh	HP1b binding inh	BAZ2B block	12-LOX inh	JMJD2A Tudor
CCOC(=O)c1ccc(-c2ccc(/C=N/NC(=O)CN(c3cccc(C)c3)S(C)(=O)=O)o2)cc1	4.1%	7.94µM*	26.1%	-35.2%	0.1%	-19.0%
O=C(Nc1cccc(NC(=O)c2ccccc2[N+](=O)[O-])n1)c1ccccc1[N+](=O)[O-]	2.67µM*	-7.4%[0.0925 µM]	-26.1%	-11.1%	126.8%	?
CN(C)c1ccc(/C=N\Nc2ccccn2)cc1	-2.6%	39.8µM*	?	25.1µM*	?	?
N#Cc1ccccc1OCCCN1CCC(Cc2ccccc2)CC1	0.7%	31.6µM*	?	?	?	4.47µM*
COc1ccc(-n2c(Cc3ccccc3)nnc2SCc2ccc([N+](=O)[O-])cc2)cc1	26.7µM*	50.1µM*	-13.8%	?	?	?
COc1c(C)cc(Br)cc1C(=O)Nc1cccc(-c2nc3ncccc3o2)c1	-5.5%	?	36.7%	2.8%	-29.8%	-24.8%
COc1ccccc1N1CCN(C(=O)COc2ccc(Cl)cc2Br)CC1	-0.5%	-50.8%[59 µM]	32.2%	/	?	-18.1%
COC[C@@]12CC[C@@H](N3CCOCC3)C[C@H]1CCN(Cc1cccc3nonc13)C2	/	/	/	/	-27.7%	/
CCCCC(=O)Nc1cc([N+](=O)[O-])ccc1Cl	-9.8%	5.6%[59 µM]	18.7%	7.9%	9.0%	-3.4%
CCN1CCCc2cc(CN(CCN3CCOCC3)C(=S)Nc3ccc(C)cc3)ccc21	-16.9%	12.6µM*	?	12.6µM*	?	?
O=C(O)c1cc(C(=O)O)cc(N2C(=O)CSC2=S)c1	-3.3%	17.8µM*	-8.4%	?	-4.4%	4.0%
COCCN(C(=S)Nc1c(C)cccc1C)C(C)c1cccnc1 (stereo not drawn)	-4.2%	3.1%[59 µM]	35.4%	-3.3%	-10.5%	-7.1%[57.1 µM]
O=C(Cn1nc(-c2cccs2)ccc1=O)NC1CCCc2c1[nH]c1c(Cl)cccc21 (stereo not drawn)	/	/	/	/	55.9%	/
COC(=O)c1c(NC(=O)COc2cccc(C(F)(F)F)c2)sc2c1CCCC2	/	8.91µM*	0.3%	1.1%	-21.4%	-4.6%
Cc1ccc(C(=O)NCCCNC(=O)c2ccccn2)cc1	-0.3%	16.6%	25.3%	-14.3%	17.7%	-12.4%
COc1cccc2c1OC1(C)CC2NC(=O)N1c1cccc(C(=O)Nc2ccc3c(c2)OCCO3)c1 (stereo not drawn)	29.9µM*	-1.2%[12.7 µM]	-21.7%	-5.0%	19.7%	-3.8%[11.4 µM]
CCN(CC)CCC(c1ccc(N(C)C)cc1)c1c(OC)cc(OC)c2c1OC(=O)CC2c1ccc(OC)cc1 (stereo not drawn)	/	/	?	/	/	15.8µM*
COc1cc(CN2CCNC(=O)C2CC(=O)NCCCC2CCCC2)cc(OC)c1 (stereo not drawn)	-26.3%	70.8µM*	20.6%	-22.0%	-10.5%	-25.8%
CCC(C)c1ccc(NC(=O)CN(C)CC(=O)Nc2cccc(OC)c2)cc1 (stereo not drawn)	3.3%	50.1µM*	35.0%	50.1µM*	32.6%	5.4%
Cc1ccc(N/C=C(\[N+](=O)[O-])S(=O)(=O)c2ccccc2)cc1	-21.4%	?	33.1%	-33.6%	-4.5%	-14.0%
O=C(CSc1ccccn1)N1CCN(C(=O)CSc2ccccn2)CC1	-4.9%	-22.3%	24.8%	-2.2%	2.7%	-5.1%
Cc1csc(Nc2ccccc2)[n+]1C	-12.3%	?	-0.7%	/	-19.3%	-30.9%
Cc1ccc(C(=O)NNC(=S)NC(=O)COc2ccccc2)cc1	26.7µM*	1.26µM*	-23.8%	11.4%	?	12.6µM*
CC(C)(C)c1cc(Br)ccc1OCC(=O)Nc1ncn[nH]1	-4.7%	20.1%	33.6%	2.0%	20.6%	-7.0%
O=C(CSc1ccsc1[N+](=O)[O-])NCc1ccccc1	?	50.1µM*	4.9%	?	?	-33.1%

Screening data deposited in PubChem BioAssay by National Center for Advancing Translational Sciences (NCATS).
